Compound activity: PubChem, Buhrlage Lab, Dana-Farber Cancer Institute and Novartis Institutes for BioMedical Research (Cambridge, Mass)
Only some compounds are listed: those with a hit (about 11% of all), similar ones and a draw of the others.
USP30 inh = human USP30 deubiquitinase inhibition; hit rate 5.3% among 47,000; purified USP30, Ub-rhodamine cleavage fluorescence; inhibition, % at 25 µM; Q70CQ3
Target sequence (Q70CQ3 whole entry, looked up): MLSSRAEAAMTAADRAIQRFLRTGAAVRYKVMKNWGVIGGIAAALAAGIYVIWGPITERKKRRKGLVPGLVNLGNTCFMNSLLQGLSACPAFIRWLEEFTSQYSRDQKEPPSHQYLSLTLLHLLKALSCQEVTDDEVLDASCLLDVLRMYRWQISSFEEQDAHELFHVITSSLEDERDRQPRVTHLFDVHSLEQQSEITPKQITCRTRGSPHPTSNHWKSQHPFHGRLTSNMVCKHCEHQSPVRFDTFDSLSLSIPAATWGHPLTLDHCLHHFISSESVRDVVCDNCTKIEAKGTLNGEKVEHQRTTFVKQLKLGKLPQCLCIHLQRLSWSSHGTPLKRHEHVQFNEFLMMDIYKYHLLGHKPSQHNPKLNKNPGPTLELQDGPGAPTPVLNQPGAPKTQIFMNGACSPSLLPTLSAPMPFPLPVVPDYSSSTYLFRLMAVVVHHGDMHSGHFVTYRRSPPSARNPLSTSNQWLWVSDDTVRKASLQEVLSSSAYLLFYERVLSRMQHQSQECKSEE
USP17 block = inhibitors of human USP17 deubiquitinase; A8MUK1; purified USP17, Ub-rhodamine cleavage fluorescence, 3 h; inhibition, % at 50 µM; hit rate 6.5% among 47,000; AID 1645855
USP28 inh = inhibitors of human USP28 deubiquitinase; inhibition, % at 25 µM; purified USP28, Ub-rhodamine cleavage fluorescence, 30 min; Q96RU2; hit rate 3% among 47,000
Hits are given with their value; – = inactive; · = no result shown. Rule as the data show it: active = inhibition above about 30%; inactive = the rest.

SMILES	USP30 inh	USP17 block	USP28 inh
CC(C)c1ccc(OCC(=O)NCC2(N3CCN(C)CC3)CCCCC2)cc1	30	–	–
Cn1c(SCCOc2ccccc2Cl)nnc1-c1ccc2c(c1)OCCO2	39	–	38
O=C(NCc1cccc(Cl)c1)c1ccc2c(c1)SC1=NS(=O)(=O)CCN12	–	–	–
CCn1nnc2c(NCc3ccc(OC)cc3)ncnc21	–	–	–
O=C(Nc1ccc2c(c1)OCCO2)C1CC(=O)N(C2CCCCC2)C1 (centres undefined)	–	–	–
O=C(CCc1nnc2n(Cc3ccc(Cl)cc3)c(=O)c3ccccc3n12)N1CCN(c2ccccn2)CC1	83.4	51.6	62.0
Cc1cc(C)cc(NC(=O)Cn2c(=O)n(Cc3ccncc3)c(=O)c3ncccc32)c1	–	–	–
Cc1cccc(S(=O)(=O)Nc2ccc(CCc3nc4ccc(C)cc4[nH]3)cc2)c1	–	–	36
COc1ccccc1-c1nc(-c2cn(-c3ccc(F)cc3)nn2)no1	41	31	–
CC(NC(=O)c1noc2c1CCc1sccc1-2)c1ccccc1 (centres undefined)	–	–	–
Cc1ccccc1NC(=O)Cn1cc(-c2nc(C3CC3)no2)ccc1=O	70	–	–
O=C(COC(=O)c1cccnc1Nc1cccc(C(F)(F)F)c1)Nc1cc(F)ccc1F	–	–	–
CCn1c(=O)c(CCC(=O)Nc2ccc(C)cc2C)nc2c(C)nn(-c3ccc(C)cc3)c21	–	–	–
CCN1CCN(c2nc(N3CCOCC3)nc3c2cnn3C)CC1	–	–	–
Cc1cc(O)c2c3c(c(O)c4c(c13)O[C@@H](C)C4(C)C)C(=O)C2=O	–	83	31
CC1OC(OCC2OC(Oc3c(-c4ccc(O)c(O)c4)oc4cc(O)cc(O)c4c3=O)C(O)C(O)C2O)C(O)C(O)C1O (centres undefined)	–	–	–
CCOc1ccc(S(=O)(=O)n2ccc(C)n2)c2ccccc12	·	–	·
COC(=O)c1cc(S(=O)(=O)NC2CCCCCC2)c[nH]1	–	–	–
CCn1ncc(-c2ccn(-c3ccc(N)cc3)n2)c1C	–	–	–
CCC(=O)N1CCN(c2[nH]ncc2-c2ccncc2)CC1	–	–	–
CCc1ncc(CN2CCc3nc4cc(C(C)(C)C)[nH]n4c(=O)c3C2)cn1	–	–	–
COCCN1CC2(CCN(C(=O)Nc3ccc(Cl)cc3)CC2)C2(CCNC2=O)C1 (centres undefined)	–	–	–
Cc1oc(-c2ccccc2F)nc1CS(=O)(=O)CC(=O)NCc1ccccc1Cl	–	46	–
COCC(C)NC(=O)c1ccc(-c2nnc(-c3ccc(C)cc3)o2)cc1 (centres undefined)	–	–	–
Cc1cc(N2CCN(c3ncccn3)CC2)nc2ccc(NC(=O)C3CC3)cc12	–	–	–
SMILES	USP30 inh	USP17 block	USP28 inh
Cc1cc(C2CN(C(=O)c3cc4nc(C)cc(C)n4n3)CCO2)ccn1 (centres undefined)	–	–	–
CCN(CC)c1ccc2ccc(C(=O)N3CCN(c4ccncc4)CC3)cn12	36	–	–
Cc1cccc(C(=O)N2CCC3(CC2)OCCN3S(=O)(=O)c2ccccc2)c1	–	–	–
CC(=O)Nc1cccc(NC(=O)c2sc(-c3ccccc3F)nc2C)c1	–	–	–
NC(=O)c1ccc2c(c1)nnn2C1CCCCC1	–	–	–
COc1cc2oc(=O)cc(CN3CCCCC3)c2cc1OC	–	45	–
COC(=O)CC1CC23OC2(C(=O)c2c(O)cccc2C3=O)C(C)O1 (centres undefined)	–	65	–
COc1ccccc1Cc1nc(-c2cn(Cc3ccccc3)nn2)no1	–	–	–
Fc1ccc(Cl)cc1-c1nnc(-c2ccc(-n3ccnc3)nc2)o1	46.3	48.4	–
COc1cccc(CC(=O)Nc2ccc3nc(C(C)(C)C)[nH]c3c2)c1	–	–	–
O=C(Nc1ccc2c(c1)OCCO2)C1CCN(C(=O)c2ccccc2)CC1	–	–	76
O=C(c1ccncc1)N1CCO[C@@H]2CC(COCc3ccccn3)C[C@H]21 (some centres undefined)	–	–	–
Cc1cc(-c2ccnc3c(C#N)cnn23)c(C)s1	–	67	–
O=C1[C@H]2Cc3c([nH]c4ccccc34)C(c3cccc([N+](=O)[O-])c3)N2C(=O)CN1Cc1ccco1 (some centres undefined)	–	40	–
CCc1nc(-c2ccc(C(=O)Nc3cccnc3)cc2)no1	–	–	49
Cc1ccccc1Cn1cccc(-c2nc(C3CC3)no2)c1=O	–	–	38
O=C1COc2ccc(S(=O)(=O)N3CCCC(C(=O)N4CCOCC4)C3)cc2N1 (centres undefined)	–	–	–
COc1cccc(N2CCN(c3ccc4nnc(CCC(=O)NC5CCCC5)n4n3)CC2)c1	–	–	–
CC1(C)Cc2c(c(-c3ccco3)nc3sc4c(NCCCN5CCOCC5)ncnc4c23)CO1	–	–	–
Cc1ccc(Nc2ncnc3c2nnn3C)cc1F	–	–	–
O=C(Nc1cccnc1)N1CCC(c2cc(OCc3ccccc3)no2)CC1	–	–	–
O=C(O)CC1C(=O)Nc2c(O)cccc21 (centres undefined)	–	–	–
Cc1ccccc1CN1CCC2(CCN(S(=O)(=O)c3ccccc3)C2)C1 (centres undefined)	–	–	–
CC(Nc1ncnc2cc(-c3ccc(Cl)cc3)sc12)c1ccccn1 (centres undefined)	–	–	–
O=C(NCc1ccc2c(c1)OCO2)[C@@H]1Cc2c([nH]c3ccccc23)C2c3ccccc3C(=O)N21 (some centres undefined)	–	–	–
SMILES	USP30 inh	USP17 block	USP28 inh
COc1ccc(NS(=O)(=O)c2ccc(NC(=O)Nc3ccc(Cl)cc3)cc2)cc1	–	56	42
CCN(CC)S(=O)(=O)c1cc(C(=O)Nc2ccc(C)c(C)c2)ccc1Cl	–	–	–
O=c1oc2ccccc2c(N2CCN(c3ccccn3)CC2)c1CN1CCCC1	–	–	–
NCCC(=O)NC1CCN(c2nc(-c3cccnc3)nc3ccccc23)CC1	–	–	–
CN(C)C(CNC(=O)c1ccc2ccccc2n1)c1ccccc1 (centres undefined)	–	–	–
CC(=O)N1C[C@@H]2[C@H](NC(=O)c3ccc4c(c3)OCCO4)c3ccccc3[C@@H]2C1	–	–	–
COc1cccc2[nH]c(C(=O)Nc3ccc4c(c3)OCCO4)cc12	–	–	–
CCCc1noc(-c2ccnc(-n3ncc(C(=O)N4CCCC4)c3C)c2)n1	–	–	–
COc1ccc(S(=O)(=O)N2CCCCCC2)cc1C(=O)Nc1ccc2[nH]c(=O)[nH]c2c1	50	30	47
COC(=O)C1CCN(Cc2cc(=O)oc3cc(OC)ccc23)CC1	–	–	–
Cc1ccc(CN2Cc3[nH]cnc3C[C@H]2C(=O)N(C)Cc2ccccc2)cc1	–	–	–
COc1ccc(C(=O)Nc2cccc(-c3nc4ncccc4o3)c2)cc1	–	–	–
COc1ccccc1OCCSc1nnc(-c2ccc3c(c2)OCCCO3)n1C	–	–	–
COc1cccc(NS(=O)(=O)c2ccc3c(c2)C(=O)N(C)c2ncccc2O3)c1	–	–	–
O=C(Nc1ccc(S(=O)(=O)c2cccc(C(F)(F)F)c2)cc1)c1ccc(F)cc1	41	–	–
CN1CCN(c2nc3c(c(=O)[nH]2)CCN(Cc2ccccc2F)CC3)CC1	–	–	–
